# According to PubChem BioAssay AID1159580 (chemical genetic matrix, 2015):
# Values joined by “and” are separate entries in the source; they are usually repeats but may differ in a detail not shown here. Identical values can stand only once. The campaign covered roughly 5,500 compounds. About 2,000 (36%) were called active. Not shown: some 18% with an inconclusive outcome. The list shows a part of the results. Values without a mark were called inactive. No stated cut-off is given here; in the data, active means normalized growth mostly below about 0.91 (no sharp cut-off); inconclusive means no clear call, values can overlap the other calls; inactive means mostly above about 0.92.
# Assay: chemical genetic growth profiling, strain panel (AID 1159580);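 further: tested at 20 µM; growth read once vehicle control cultures reached saturation at 30 °C; 1 = growth at the plate median or of vehicle wells; lower values mean less growth of the strain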
# Conditions: S. cerevisiae deletion strains, growth OD
structure (smiles),measurement,setting,value
COc1cc(O)c(C)c(O)c1,normalized growth,"locus YAL013W, strain DEP1, active compounds read low",0.999
same,normalized growth,"locus YAL021C, strain ccr4, active compounds read low",1.03
same,normalized growth,"locus YAL026C, strain drs2, active compounds read low",1.02
same,normalized growth,"locus YAL030W, strain snc1, active compounds read low",1.02
same,normalized growth,"locus YBL061C, strain skt5, active compounds read low",1.01
same,normalized growth,"locus YBR009C, strain hhf1, active compounds read low",1.02
same,normalized growth,"locus YBR021W, strain FUR4, active compounds read low",0.995
same,normalized growth,"locus YBR023C, strain chs3, active compounds read low",1.02
same,normalized growth,"locus YBR171W, strain sec66, active compounds read low",1.03
same,normalized growth,"locus YBR229C, strain ROT2, active compounds read low",0.998
same,normalized growth,"locus YBR231C, strain swc5, active compounds read low",1.01
same,normalized growth,"locus YBR279W, strain paf1, active compounds read low",1.01
same,normalized growth,"locus YCL011C, strain gbp2, active compounds read low",1
same,normalized growth,"locus YCL016C, strain dcc1, active compounds read low",1
same,normalized growth,"locus YCL029C, strain bik1, active compounds read low",1.04
same,normalized growth,"locus YCL061C, strain MRC1, active compounds read low",1.01
same,normalized growth,"locus YCL069W, strain vba3, active compounds read low",1.01
same,normalized growth,"locus YCR088W, strain abp1, active compounds read low",1.01
same,normalized growth,"locus YDL005C, strain med2, active compounds read low",1.01
same,normalized growth,"locus YDL035C, strain GPR1, active compounds read low",1.01
same,normalized growth,"locus YDL040C, strain nat1, active compounds read low",1.01
same,normalized growth,"locus YDL074C, strain BRE1, active compounds read low",1.02
same,normalized growth,"locus YDL101C, strain DUN1, active compounds read low",1.01
same,normalized growth,"locus YDL134C, strain PPH21, active compounds read low",1
same,normalized growth,"locus YDL185W, strain tfp1, active compounds read low",1.02
same,normalized growth,"locus YDL192W, strain arf1, active compounds read low",1
same,normalized growth,"locus YDR001C, strain nth1, active compounds read low",1.01
same,normalized growth,"locus YDR069C, strain doa4, active compounds read low",1.01
same,normalized growth,"locus YDR101C, strain arx1, active compounds read low",1
same,normalized growth,"locus YDR137W, strain rgp1, active compounds read low",1.05
same,normalized growth,"locus YDR150W, strain NUM1, active compounds read low",0.995
same,normalized growth,"locus YDR159W, strain sac3, active compounds read low",1.01
same,normalized growth,"locus YDR162C, strain NBP2, active compounds read low",1.02
same,normalized growth,"locus YDR195W, strain ref2",1.02
same,normalized growth,"locus YDR297W, strain sur2, active compounds read low",1.01
same,normalized growth,"locus YDR318W, strain mcm21, active compounds read low",1.01
same,normalized growth,"locus YDR334W, strain swr1, active compounds read low",1.02
same,normalized growth,"locus YDR335W, strain msn5, active compounds read low",1.04
same,normalized growth,"locus YDR388W, active compounds read low",1
same,normalized growth,"locus YDR392W, strain spt3, active compounds read low",1.03
same,normalized growth,"locus YDR502C, strain sam2, active compounds read low",1.04
same,normalized growth,"locus YEL003W, strain gim4, active compounds read low",1.03
same,normalized growth,"locus YEL037C, strain rad23, active compounds read low",1.02
same,normalized growth,"locus YEL061C, strain CIN8 (second series), active compounds read low",1.02
same,normalized growth,"locus YEL061C, strain CIN8, active compounds read low",1
same,normalized growth,"locus YER015W, strain faa2, active compounds read low",1
same,normalized growth,"locus YER016W, strain bim1, active compounds read low",1.02
same,normalized growth,"locus YER110C, active compounds read low",1.01
same,normalized growth,"locus YER111C, strain swi4, active compounds read low",1.01
same,normalized growth,"locus YER155C, strain BEM2 (second series), active compounds read low",1.04
same,normalized growth,"locus YER155C, strain BEM2, active compounds read low",0.999
same,normalized growth,"locus YER167W, strain BCK2, active compounds read low",1
same,normalized growth,"locus YFR010W, strain ubp6, active compounds read low",1.02
same,normalized growth,"locus YGL078C, strain dbp3, active compounds read low",1.03
same,normalized growth,"locus YGL086W, strain mad1, active compounds read low",1.01
same,normalized growth,"locus YGL167C, strain pmr1, active compounds read low",1.01
same,normalized growth,"locus YGL173C, strain kem1, active compounds read low",1.02
same,normalized growth,"locus YGL227W, strain vid30, active compounds read low",1.01
same,normalized growth,"locus YGL240W, strain doc1, active compounds read low",0.977
same,normalized growth,"locus YGL248W, strain PDE1, active compounds read low",1.03
same,normalized growth,"locus YGL253W, strain hxk2, active compounds read low",1.02
same,normalized growth,"locus YGR135W, strain pre9, active compounds read low",1.02
same,normalized growth,"locus YGR252W, strain gcn5, active compounds read low",0.973
same,normalized growth,"locus YHR013C, strain ard1, active compounds read low",1.01
same,normalized growth,"locus YHR027C, strain rpn1, active compounds read low",1.01
same,normalized growth,"locus YHR030C, strain SLT2, active compounds read low",0.997 and 0.992
same,normalized growth,"locus YHR079C, strain IRE1 (second series), active compounds read low",1.01
same,normalized growth,"locus YHR079C, strain IRE1, active compounds read low",0.996
same,normalized growth,"locus YHR094C, strain hxt1, active compounds read low",1.01
same,normalized growth,"locus YHR129C, strain ARP1, active compounds read low",1.01
same,normalized growth,"locus YHR142W, strain chs7, active compounds read low",1.02
same,normalized growth,"locus YHR200W, strain rpn10, active compounds read low",1.02
same,normalized growth,"locus YIL066C, strain RNR3, active compounds read low",1.02
same,normalized growth,"locus YIL073C, strain SPO22, active compounds read low",1.13
same,normalized growth,"locus YIL125W, strain kgd1, active compounds read low",1.02
same,normalized growth,"locus YIR030C, strain dcg1, active compounds read low",1.01
same,normalized growth,"locus YJL092W, strain hpr5, active compounds read low",1.01
same,normalized growth,"locus YJL095W, strain BCK1 (second series), active compounds read low",1.01
same,normalized growth,"locus YJL095W, strain BCK1, active compounds read low",1.01 and 1
same,normalized growth,"locus YJL115W, strain asf1, active compounds read low",1.01
same,normalized growth,"locus YJL129C, strain trk1, active compounds read low",1.05
same,normalized growth,"locus YJL134W, strain LCB3, active compounds read low",1
same,normalized growth,"locus YJL154C, strain vps35, active compounds read low",1.01
same,normalized growth,"locus YJL164C, strain tpk1, active compounds read low",1.03
same,normalized growth,"locus YJL166W, strain qcr8, active compounds read low",1
same,normalized growth,"locus YJL168C, strain set2, active compounds read low",1.01
same,normalized growth,"locus YJL187C, strain SWE1 (second series), active compounds read low",1.01
same,normalized growth,"locus YJL187C, strain SWE1, active compounds read low",1.01
same,normalized growth,"locus YJR043C, strain POL32, active compounds read low",1.02
same,normalized growth,"locus YJR066W, strain TOR1, active compounds read low",0.906
same,normalized growth,"locus YJR075W, strain HOC1, active compounds read low",1
same,normalized growth,"locus YKL009W, strain mrt4, active compounds read low",1.16 [resistant] (active)
same,normalized growth,"locus YKL068W, active compounds read low",1.01
same,normalized growth,"locus YKL085W, strain MDH1 (second series), active compounds read low",1.02
same,normalized growth,"locus YKL085W, strain MDH1, active compounds read low",1.02
same,normalized growth,"locus YKL160W, strain elf1, active compounds read low",1.01
same,normalized growth,"locus YKL190W, strain CNB1, active compounds read low",0.998
same,normalized growth,"locus YKR001C, strain vps1, active compounds read low",1.02
same,normalized growth,"locus YKR026C, strain gcn3, active compounds read low",0.995
same,normalized growth,"locus YKR091W, strain srl3, active compounds read low",1.01
same,normalized growth,"locus YLL001W, strain dnm1, active compounds read low",1.01
same,normalized growth,"locus YLL026W, active compounds read low",1.01
same,normalized growth,"locus YLL041C, strain sdh2, active compounds read low",1.01
same,normalized growth,"locus YLR027C, strain aat2, active compounds read low",1.01
same,normalized growth,"locus YLR039C, strain RIC1, active compounds read low",1.02
same,normalized growth,"locus YLR058C, strain SHM2, active compounds read low",1.01
same,normalized growth,"locus YLR102C, strain apc9, active compounds read low",1.01
same,normalized growth,"locus YLR113W, strain HOG1, active compounds read low",0.975
same,normalized growth,"locus YLR221C, strain rsa3, active compounds read low",1.01
same,normalized growth,"locus YLR258W, strain gsy2, active compounds read low",1.02
same,normalized growth,"locus YLR262C, strain YPT6 (second series), active compounds read low",1.01
same,normalized growth,"locus YLR262C, strain YPT6, active compounds read low",1.05
same,normalized growth,"locus YLR268W, strain sec22, active compounds read low",1.02
same,normalized growth,"locus YLR320W, strain mms22, active compounds read low",1.02
same,normalized growth,"locus YLR330W, strain CHS5, active compounds read low",1
same,normalized growth,"locus YLR342W, strain FKS1 (second series), active compounds read low",1
same,normalized growth,"locus YLR342W, strain FKS1, active compounds read low",1.02
same,normalized growth,"locus YLR357W, strain rsc2, active compounds read low",1.02
same,normalized growth,"locus YLR370C, strain arc18, active compounds read low",1.02
same,normalized growth,"locus YLR371W, strain rom2, active compounds read low",1.01
same,normalized growth,"locus YLR384C, strain iki3, active compounds read low",1.03
same,normalized growth,"locus YLR418C, strain cdc73, active compounds read low",1.02
same,normalized growth,"locus YML016C, strain PPZ1, active compounds read low",1.01
same,normalized growth,"locus YML032C, strain rad52, active compounds read low",1
same,normalized growth,"locus YML120C, strain ndi1, active compounds read low",0.97
same,normalized growth,"locus YML124C, strain tub3, active compounds read low",1.01
same,normalized growth,"locus YMR058W, strain fet3, active compounds read low",1.01
same,normalized growth,"locus YMR078C, strain ctf18, active compounds read low",1.03
same,normalized growth,"locus YMR125W, strain sto1, active compounds read low",1.04
same,normalized growth,"locus YMR129W, active compounds read low",1.02
same,normalized growth,"locus YMR205C, strain PFK2, active compounds read low",1.01
same,normalized growth,"locus YMR223W, strain ubp8, active compounds read low",1.02
same,normalized growth,"locus YMR231W, strain pep5, active compounds read low",1.02
same,normalized growth,"locus YMR307W, strain GAS1, active compounds read low",1.01
same,normalized growth,"locus YNL067W, strain RPL9B, active compounds read low",1.01
same,normalized growth,"locus YNL071W, strain lat1, active compounds read low",1.03
same,normalized growth,"locus YNL183C, strain NPR1, active compounds read low",0.92
same,normalized growth,"locus YNL209W, strain ssb2, active compounds read low",1.03
same,normalized growth,"locus YNL233W, strain BNI4, active compounds read low",1.01
same,normalized growth,"locus YNL248C, strain rpa49, active compounds read low",1.04
same,normalized growth,"locus YNL250W, strain rad50, active compounds read low",1.03
same,normalized growth,"locus YNL271C, strain bni1, active compounds read low",1.03
same,normalized growth,"locus YNL298W, strain CLA4, active compounds read low",1.03
same,normalized growth,"locus YNL307C, strain MCK1, active compounds read low",1.03
same,normalized growth,"locus YNL322C, strain KRE1 (second series), active compounds read low",1.02
same,normalized growth,"locus YNR049C, strain mso1, active compounds read low",1.01
same,normalized growth,"locus YNR052C, strain pop2, active compounds read low",1.01
same,normalized growth,"locus YOL006C, strain TOP1, active compounds read low",1.19
same,normalized growth,"locus YOL012C, strain htz1",0.903
same,normalized growth,"locus YOL147C, strain pex11, active compounds read low",1.02
same,normalized growth,"locus YOR001W, strain rrp6, active compounds read low",1.02
same,normalized growth,"locus YOR061W, strain CKA2, active compounds read low",1.01
same,normalized growth,"locus YOR069W, strain VPS5, active compounds read low",1.01
same,normalized growth,"locus YOR070C, strain gyp1, active compounds read low",1.01
same,normalized growth,"locus YOR080W, strain dia2, active compounds read low",1.02
same,normalized growth,"locus YOR083W, strain WHI5, active compounds read low",1.01
same,normalized growth,"locus YOR106W, strain vam3, active compounds read low",0.998
same,normalized growth,"locus YOR136W, strain idh2, active compounds read low",1.02
same,normalized growth,"locus YOR144C, strain elg1, active compounds read low",1.01
same,normalized growth,"locus YOR184W, strain ser1, active compounds read low",1.02
same,normalized growth,"locus YOR231W, strain MKK1, active compounds read low",1.01
same,normalized growth,"locus YOR265W, strain rbl2, active compounds read low",1.01
same,normalized growth,"locus YOR270C, strain vph1, active compounds read low",1.05
same,normalized growth,"locus YOR290C, strain snf2, active compounds read low",0.988
same,normalized growth,"locus YOR316C, strain cot1, active compounds read low",1.01
same,normalized growth,"locus YPL051W, strain arl3, active compounds read low",1.02
same,normalized growth,"locus YPL078C, strain atp4, active compounds read low",1.03
same,normalized growth,"locus YPL106C, strain sse1, active compounds read low",1.01
same,normalized growth,"locus YPL240C, strain hsp82, active compounds read low",1.02
same,normalized growth,"locus YPL241C, strain CIN2, active compounds read low",1
same,normalized growth,"locus YPL256C, strain CLN2, active compounds read low",0.985
same,normalized growth,"locus YPR119W, strain clb2, active compounds read low",1.01
same,normalized growth,"locus YPR141C, strain kar3, active compounds read low",1.01
same,normalized growth,"locus YPR163C, strain tif3, active compounds read low",1.03
same,normalized growth,"locus YPR167C, strain met16, active compounds read low",1.03
same,normalized growth,"strain wtn01, active compounds read low",1.02
